# Sampled rows, rich in hits. Any-hit rate of the full collection: about 3.5%.
# TEAD-YAP block: TEAD-YAP interaction inhibition, primary screen, TEAD-YAP interaction inhibitor project, luminescence, HEK-TIYL cells | TEAD-Gal4/YAP UAS-luciferase luminescence | inhibition, % at 9.12 µM | 1.4% of 640,000 active | AID 1259422, 2018; in the data active means inhibition above about 32%;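 further: 0% = median of test compound wells and 100% = reference inhibitor wells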
# FBW7 activator: FBW7 E3 ligase activators, primary screen, biochemical, AlphaScreen, human; F-box/WD repeat-containing protein 7 (Homo sapiens), Q969H0; AlphaScreen FBW7–phospho-cyclin E peptide binding, activator screen; normalized activity (activation), % at 26.1 µM; 0.13% of 650,000 active; in the data active means normalized activity above about 1.9%;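 further: purified mutant Fbw7 with reduced substrate affinity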
# GPR151 ag: activators of human GPR151, primary screen, cell-based, PathHunter beta-arrestin, luminescence; 1% of 650,000 active; G-protein coupled receptor 151 (Homo sapiens), Q8TDV0; activation, % at 11.2 µM; PathHunter beta-arrestin GPR151 cells; in the data active means activation above about 4.9%;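 further: 0% = median of compound wells and 100% = cells with positive control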
# MITF inh: MITF inhibitors, primary screen, biochemical, AlphaScreen, human; Microphthalmia-associated transcription factor (Homo sapiens), O75030; AlphaScreen MITF homodimerization, bead proximity signal; inhibition, % at 2.6 µM; 0.91% of 650,000 active; AID 1259374, 2018; in the data active means inhibition above about 50%;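 further: 0% = vehicle wells with protein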
# Target sequence (O75030 whole entry, looked up): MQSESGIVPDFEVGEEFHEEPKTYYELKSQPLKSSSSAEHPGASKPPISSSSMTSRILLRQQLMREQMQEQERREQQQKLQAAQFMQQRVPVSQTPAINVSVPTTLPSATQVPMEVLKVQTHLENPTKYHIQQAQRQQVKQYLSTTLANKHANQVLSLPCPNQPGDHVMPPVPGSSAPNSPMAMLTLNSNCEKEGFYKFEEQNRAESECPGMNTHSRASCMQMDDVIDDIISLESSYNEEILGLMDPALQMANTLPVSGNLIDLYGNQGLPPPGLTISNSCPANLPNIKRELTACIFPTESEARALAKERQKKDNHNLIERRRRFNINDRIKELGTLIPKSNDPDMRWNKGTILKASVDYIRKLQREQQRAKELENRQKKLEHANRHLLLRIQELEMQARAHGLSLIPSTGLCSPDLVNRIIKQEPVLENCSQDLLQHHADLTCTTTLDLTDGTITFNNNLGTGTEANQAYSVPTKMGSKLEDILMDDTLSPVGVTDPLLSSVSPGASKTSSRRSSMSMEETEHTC
# GPR151 confirm: GPR151 activators, triplicate retest, confirmation, cell-based, PathHunter beta-arrestin, luminescence. GPR151 PathHunter beta-arrestin cells, 90 min; % of EA-reagent control over plate median. activation, % at 11.2 µM. shares compounds with GPR151 ag. 6,700 tested, under 10 active;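 active means mean percent activation across replicates above the confirmation screen cutoff of 4.91%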
# GPR119 ag: GPR119 activators in beta-arrestin cells, counter-screen for GPR151 activator project, cell-based, PathHunter beta-arrestin, luminescence, triplicate; AID 1508611, 2020; activation, % at 11.2 µM; 90 min; 0 = compound-well median, 100 = enzyme-acceptor control; 0.3% of 6,700 active; shares compounds with GPR151 ag;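 active means mean percent activation in the counterscreen above 29.09%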;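 further: counterscreen on off-target GPR119 to flag nonselective hits from the GPR151 activator screen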
# The depositor's hits bear a star; . = not tested or not shown; ! = not confirmed by another sample.
SMILES,TEAD-YAP block,FBW7 activator,GPR151 ag,MITF inh,GPR151 confirm,GPR119 ag
COc1ccc(OC)c(C2CC(c3ccc(Br)cc3)=NN2C(=O)CCC(=O)O)c1 (configuration not stated),0,0,0,11,.,.
O=C(Nc1ccccc1)NC1(C(F)(F)F)Oc2ccc(Cl)cc2O1 (configuration not stated),-1,0,5.2*,5,0,5
O=C(CSc1n[nH]c(=O)n1C1CC1)NCc1ccc2c(c1)OCO2,17,0,6.3*,-12,0,0
O=C(O)C1Nc2ccc(Oc3ccccc3)cc2C2C=CCC12 (configuration not stated),5,1,-1,35,.,.
O=C(CC12CC3CC(CC(C3)C1)C2)Nc1cccc2ncccc12,-9,0,6.3*,1,0,5
CCCCC(c1nnnn1CCOC)N1CCN(c2ccccc2)CC1 (configuration not stated),-1,0,5.1*,7,1,9
CN(C)c1ncnc2c1C(c1ccc([N+](=O)[O-])cc1)c1c(ncnc1N(C)C)O2,-7,0,6.2*,8,0,-6
C=Cc1ccc(Cn2c(C(=O)OC)c(NC(C)=O)c3c(C)c(C)sc32)cc1,-2,0,5.4*,-2,0,-15
COc1ccc(Cn2c(=O)[nH]c3c(C(N)=O)nc(-c4ccc(C)c(C)c4)nc32)cc1,-11,1,5.0*,1,1,8
COCCNc1nc2ccccn2c(=O)c1/C=C1\SC(=S)NC1=O,2,0,5.0*!,-5,-1,-10
COCCNC(=O)CN1C(=O)COc2ccc(Cl)cc21,-1,0,7.8*,5,0,4
Cc1cccc(NC(=O)c2ccc(NCCc3ccccc3)c([N+](=O)[O-])c2)c1,6,0,6.6*,10,-1,-4
C=C(C)c1nc2ccc(-c3ccc4nc(C(=C)C)oc(=O)c4c3)cc2c(=O)o1,0,0,0,18,.,.
Cc1cc2nnc(SCC(=O)Nc3sc4c(c3C#N)CCCCC4)n2c2ccccc12,-2,0,5.9*,12,1,13
COc1cc(NS(=O)(=O)c2ccccc2)c(OC)cc1Cl,3,0,1,-4,.,.
CC1Nc2ccccc2-c2nnc(SCc3ccc(Cl)cc3)nc2O1 (configuration not stated),-3,0,-1,-2,.,.
Cc1cc(C(=O)CN2C(=O)NC3(CCCCC3)C2=O)c(C)n1-c1ccc2c(c1)OCCO2,-1,0,1,0,.,.
CCOC(=O)N1CCN(C(=O)C2CCN(c3nc4c(C)cc(C)cc4s3)CC2)CC1,8,0,-1,-3,.,.
Cc1ccc(NC(=O)CSc2nnc(NC(=O)COc3ccccc3)s2)c(C)c1,5,0,1,8,.,.
O=C(N/N=C/c1cccs1)C1CC(=O)N(c2ccc(Cl)cc2)C1 (configuration not stated),1,0,12*,-17,0,13
C/C(Cl)=C/Cn1c(Nc2ccc(C)cc2)nc2c1c(=O)n(C)c(=O)n2C,-11,0,1,0,.,.
COc1ccc(C2CC(C(F)(F)F)n3nc(C(=O)Nc4cccc5ccccc45)c(Cl)c3N2)cc1 (configuration not stated),3,0,-1,2,.,.
O=C(CSc1ccc(F)cc1)Nc1cc(Cl)ccc1O,10,0,6.4*,13,0,0
CCOc1cc(/C=C2\C(=O)NC(=O)N(C(C)(C)C)C2=O)ccc1O,3,0,0,12,.,.
COCCCN1C(=O)C2C(C(=O)Nc3ccc(Br)cc3)C3C=CC2(O3)C1C(=O)NC1CCCCC1 (configuration not stated),2,0,2,6,.,.
SMILES,TEAD-YAP block,FBW7 activator,GPR151 ag,MITF inh,GPR151 confirm,GPR119 ag
O=C1CN(Cc2ccc(OCC(O)CN3CCCCC3)cc2)CCN1c1ccccc1 (configuration not stated),8,0,0,12,.,.
CCOC(=O)C1CCCN(S(=O)(=O)c2cc(C(=O)Nc3ccc(CC)cc3)ccc2F)C1 (configuration not stated),1,1,0,10,.,.
CCSc1sc(CC)cc1C1C(C#N)=C(N)N(N(C)C)C2=C1C(=O)CC(C)(C)C2 (configuration not stated),-4,0,5.5*,7,1,0
COc1ccc(-n2cc(C(=O)NC3CCC(C)CC3)c3ccccc3c2=O)cc1 (configuration not stated),2,0,5.0*,5,0,8
COC(=O)C1=C(O)/C(=C/c2cc(C)n(-c3cc(C)ccc3C)c2C)N=C1C,9,0,5.2*,-9,-1,-8
COCCOC(=O)C1=C(N)Oc2c(oc(CO)cc2=O)C1c1c(F)cccc1Cl (configuration not stated),13,0,5.7*,-15,0,9
O=C(COc1ccccc1)NC(=S)Nc1ccc(Cl)cn1,-3,0,3,9,.,.
CC(Oc1cccc(Cl)c1)C(=O)N/N=C/c1ccccc1O (configuration not stated),8,0,6.6*,5,0,2
COc1cc(C=O)cc(Cl)c1OCc1cccc([N+](=O)[O-])c1,-6,0,0,-2,.,.
Cc1cccc(C(=O)N2CC(C)CC(C)C2)c1 (configuration not stated),6,0,5.6*,9,1,12
OCc1cccc(-c2cnc3c(NCc4ccco4)nccn23)c1,-66,0,0,-4,.,.
COc1ccc(S(=O)(=O)/N=C2/NC(=O)/C(=C\c3ccco3)S2)cc1,6,0,7.4*,14,-1,-1
COc1c(Sc2ccc([N+](=O)[O-])cc2)c(C)nn1-c1ccccc1,1,0,0,-1,.,.
Cc1cc(C)n2nc(C(=O)N/N=C/c3ccccc3)nc2n1,-4,0,10*,-1,-1,-8
CCN(CC)Cc1c(O)ccc2c1O/C(=C\c1ccc(OC)cc1)C2=O,18,0,0,43,.,.
COc1ccc(Nc2nc(-c3c[nH]c4ccccc34)cs2)cc1,-15,0,5.4*,16,0,-3
Nc1nonc1-n1nnc(C(=O)N/N=C/c2cccs2)c1CN1CCc2ccccc21,-1,0,2,-6,.,.
Cc1csc(NC(=O)C2CCC(C)(C(=O)O)C2(C)C)n1 (configuration not stated),-2,0,7.3*,2,-1,-10
O=C(CCCn1c(=S)[nH]c2cc3c(cc2c1=O)OCO3)NCc1cccc(Cl)c1,5,0,5.3*,6,0,9
O=C(CC1CCCC1)N1CC[C@H]2[C@H](CCC(=O)N2Cc2ccc3c(c2)OCO3)C1,-24,0,1,0,.,.

# Bioassay records deposited in PubChem BioAssay by The Scripps Research Institute Molecular Screening Center.
